Pf growth 48h: inhibits P. falciparum growth in the first generation, 48 h; P. falciparum luciferase growth in erythrocytes, 48 h; Potency, µM (highest dose often 28.7 µM), for the others: at the highest dose activity change, negative = inhibition, usual class: inhibitors; hit rate 5.9% among 310,000; AID 504832; also: potency is read from the fitted curve at half-maximal effect
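Growth was read as firefly luciferase luminescence after a 48 h, 37 C, 5% CO2 exposure of compounds to reporter-bearing P. falciparum cultures (0.1% parasitemia, 2% hematocrit final) in Albumax-supplemented RPMI 1640.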
HCMV inh: blocks human cytomegalovirus replication | HFF cells, HCMV-luciferase reporter, 72 h; hits give low values | activity change, negative = inhibition, % at 57.5 µM | hit rate 4.5% among 410,000; in the data active = activity change below about -60%; inconclusive = no clear call, values can overlap the other calls; inactive = above about -39%
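Inhibition of viral replication was scored as loss of reporter luminescence in HFFs infected with HCMV-luciferase (MOI 1 PFU/cell) for 72 h; compounds tested at 2 doses, normalized to buffer and Salinomycin controls.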
Pf growth 96h: P. falciparum growth inhibition at 96 hour, primary screen for plastid delayed-death inhibitors; P. falciparum luciferase reporter growth, 96 h; Potency, µM (doses to about 28.7 µM), for inactives: top-dose activity change, negative = inhibition, most hits filed as inhibitors; hit rate 6.9% among 320,000; also: potency is read from the fitted curve at half-maximal effect
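Two-generation exposure (96 h) targets delayed-death phenotype. Reporter parasites carrying integrated firefly luciferase, in red cells at 2% hematocrit and 0.05% parasitemia final, kept at 37 C, 5% CO2; luminescence loss indicates inhibition.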
Sm TGR inh: S. mansoni TGR enzyme inhibition; AID 485364; Q962Y6; hit rate 3% among 360,000; Potency, µM (doses to about 114 µM), for the others: at the highest dose activity change, negative = inhibition, most hits filed as inhibitors; purified TGR, DTNB reduction, TNB absorbance 405 nm; also: potency is read from the fitted curve at half-maximal effect; nearly all actives have a fitted effect of over 60% in size
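First, TGR (20 nM dispensed) and NADPH were mixed with compound. Second, a 15 min room-temperature incubation followed. Third, further NADPH and then DTNB were added to start the reaction. Finally, TNB absorbance was monitored kinetically.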
FBPA Giardia inh: inhibitors of Giardia lamblia fructose-1,6-bisphosphate aldolase; Potency, µM (titrated, usually from 59.6 µM), without a hit: at the highest dose activity, negative = inhibition, usual class: inhibitors; A8B2U2; purified Giardia FBPA; hit rate 0.71% among 290,000; also: potency is read from the fitted curve at half-maximal effect; nearly all actives have a fitted effect of over 55% in size
Target sequence (A8B2U2 whole entry, looked up): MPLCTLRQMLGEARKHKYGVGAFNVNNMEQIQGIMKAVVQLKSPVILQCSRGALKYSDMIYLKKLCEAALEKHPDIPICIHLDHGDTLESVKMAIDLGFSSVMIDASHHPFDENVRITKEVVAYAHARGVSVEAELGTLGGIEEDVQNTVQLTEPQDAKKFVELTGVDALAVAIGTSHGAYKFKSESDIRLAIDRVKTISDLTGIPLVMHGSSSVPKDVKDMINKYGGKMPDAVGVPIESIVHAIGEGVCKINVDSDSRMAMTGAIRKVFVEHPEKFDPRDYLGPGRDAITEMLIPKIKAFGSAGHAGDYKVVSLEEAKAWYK
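Giardia FBPA (40 nM reagent) was preincubated 10 min at RT with compound (up to 57.5 uM final), then substrate plus GAPDH/TPI/NAD/arsenate coupling system with diaphorase/resazurin was added; resorufin fluorescence (525/598 nm) was read after 20 min.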
Starred values were filed as active, the others as inactive; u = inconclusive; x = no result shown; [ ] = another dose, or the depositor's remark. This is a sample that favours compounds with a hit; in the whole collection about 14% have one here. Unless noted, calls follow the shape of the dose curve; as a rule, active = well fitted curve in the direction sought with a large enough effect; inconclusive = small, poorly fitted or top-dose-only effect, or another doubt; inactive = no such curve, though single readings can be large; an effect the other way counts as inactive or inconclusive. % is scaled to controls: 0 for no effect and ±100 for the full control effect.

SMILES | Pf growth 48h | HCMV inh | Pf growth 96h | Sm TGR inh | FBPA Giardia inh
c1ccc(Nc2nc(NCc3ccco3)c3ccccc3n2)cc1 | u | -66* | u | -1% | -12%
CCOC(=O)C1CCN(S(=O)(=O)c2ccc3c(c2)CC(=O)N3)CC1 | 12µM* | -15 | 0% | 5% | 5%
COc1ccc(O)c(/C=N/NC(=O)CCC(=O)Nc2ccc(F)cc2)c1 | -13% | 60 | 45% | -4% | u
COc1ccc2c(C(=O)c3ccc(Cl)cc3)n(CCCC(N)=O)[n+]([O-])c2c1 | 9.3µM* | 0 | u | -15% | x
COc1ccc(CCC(=O)Nc2nnc(C(F)(F)F)s2)cc1 | u | -12 | 15µM* | u | x
COc1cccc(COc2ccc3c(C)cc(=O)oc3c2)c1 | 116% | 68 | 244% | 3% | 0%
CCSc1nnnn1-c1ccccc1 | x | 8 | u | 0% | -2%
CCOC(=O)C1=NNC(C(=O)OCC)C1c1ccccc1 (centres undefined) | x | 1 | x | x | x
C/C(=C\CO)CCO | x | x | x | x | 3%
O=C(CSc1nnc2ccccn12)NNC(=O)c1cccc([N+](=O)[O-])c1 | 41% | -14 | 8% | -11% | x
COC(=O)C1(Cc2cc(-c3ccc(Cl)cc3)no2)CCN(C(=O)OC(C)(C)C)CC1 | -8% | -2 | 65% | 15% | 7%
CC[N+]1(CC)CC2=Cc3c(ccc4ccccc34)CC2C1 (centres undefined) | x | -40 | u | 0% | -3%
Cc1c(O)c(CN2CCCC2)cc2c3c(c(=O)oc12)CCC3 | 3.3µM* | 88 | u | u | -18%
Cc1ccccc1NC(=O)CSc1nc2ccccc2c2nc(CCn3c(C)nc4ccccc43)nn12 | x | -4 | x | -5% | x
Cc1cc2oc(=O)cc(-c3ccccc3)c2c(C)c1-c1cccc(N)c1 | x | x | x | x | 8%[89.2 µM]
CC1Cc2ccccc2N1C(=O)CSc1nc2c(c(=O)n(C)c(=O)n2C)n1Cc1ccccc1 (centres undefined) | 5.9µM* | -97* | -22% | 10% | -4%
CN(CC(=O)Nc1ccc(Cl)cc1)C(=O)Cc1c(F)cccc1Cl | -17% | 68 | 12µM* | 9% | x
Cc1ccc(NS(=O)(=O)c2cccc3nsnc23)cc1[N+](=O)[O-] | u | -19 | 1% | -1% | 0%
O=C(CCCn1c(=O)[nH]c2ccccc2c1=O)NCc1ccccc1Cl | x | 11 | x | -5% | x
CCOc1ccccc1NC(=O)CN(c1ccc(C)cc1)S(=O)(=O)c1c(C)noc1C | 4.1µM* | -9 | 91% | 9% | -7%
Cc1ccccc1CCN(C(=O)c1csnn1)C(C(=O)NC1CCCC1)c1ccncc1 (centres undefined) | u | -19 | -16% | 3% | -4%
CC(C)Cn1c(/C=N/Nc2nc3ccccc3[nH]2)nc2ccccc21 | 3.7µM* | -97* | 0.47µM* | -22% | 22%
O=C(NCC(F)(F)F)c1ccc(S(=O)(=O)N2CCN(C(=O)C3CCCO3)CC2)cc1 (centres undefined) | 2% | 30 | u | -7% | x
COc1ccc(Cn2nnnc2C(c2cccs2)N2CCN(c3ccc([N+](=O)[O-])cc3)CC2)cc1 (centres undefined) | 10µM* | 9 | u | -13% | 2%
Cc1ccc(S(=O)(=O)/N=C(\N)Nc2nc(C)c3cc(C)ccc3n2)cc1 | u | 14 | u | 9% | -17%
SMILES | Pf growth 48h | HCMV inh | Pf growth 96h | Sm TGR inh | FBPA Giardia inh
CCOC(=O)[C@]12CCC=C1N(Cc1ccco1)C(=O)[C@H](CC(=O)NCCCOC)C2 | x | 11 | x | x | x
CC(C)c1ccccc1NC(=S)N1CCN(S(=O)(=O)c2cccs2)CC1 | u | -2 | 5.2µM* | -3% | 1%
CCc1ccc(NS(=O)(=O)c2ccc(OC)c3ncccc23)cc1 | 15% | -20 | 39% | -11% | 8%
O=C1CCCc2cc(S(=O)(=O)N3CCC(C(=O)NCc4ccccc4)CC3)ccc2N1 | u | 0 | 19% | -1% | -1%
Cc1c(C(=O)O)oc2ccc(S(=O)(=O)NCc3ccc4c(c3)OCO4)cc12 | 0% | 26 | 5.9µM* | -17% | 8%
Cc1cccc(-c2noc(C3CC(=O)N(c4ccc5c(c4)OCCO5)C3)n2)c1 (centres undefined) | x | -6 | x | 0% | x
CCCCCCSc1nc(O)c(C2OC(=O)c3c2ccc(OC)c3OC)c(=O)n1-c1ccccc1 (centres undefined) | x | -16 | -24% | 13µM* | 30%
CC(=O)/C=C\c1cn(-c2ncc(C(F)(F)F)cc2Cl)c2ccccc12 | u | -11 | 10µM* | 5% | -8%
CCOc1ccc(CCNC(=O)COC(=O)c2cccc(S(=O)(=O)N3CCOCC3)c2)cc1OCC | 9.3µM* | 12 | u | -6% | x
Cc1ccc(Cl)cc1NC(=O)Cn1c(=O)c(CNc2ccccc2)cc2cc3c(cc21)OCCO3 | x | -16 | x | -32% | x
O=S(=O)(Cc1ccccc1)Cc1cnc(Cl)s1 | -7% | 6 | 0% | 40µM* | 0%
O=C(O)c1nc(=O)[nH]c(=O)[nH]1 | -2% | x | 14% | x | x
COc1ccc(C=NNc2ccc([N+](=O)[O-])cn2)cc1 | x | 51 | x | x | x
COC(=O)C(C(C)=O)C(NC(=O)NCc1ccccc1)c1ccccc1 (centres undefined) | x | x | x | x | -1%[12.9 µM]
O=C1C(=O)N(Cc2ccncc2)C(c2ccccc2F)/C1=C(\O)c1ccc2c(c1)OCCO2 (centres undefined) | u | u | 1% | -7% | 20%
O=C(COc1ccc(Cl)cc1Cl)NN=C1c2ccccc2-c2ccccc21 | 19% | -61* | -18% | -4% | -6%
COC(=O)C1=C(C)NC(=S)NC1c1ccc(-c2cc(Cl)ccc2Cl)o1 (centres undefined) | 12µM* | -13 | u | 13µM* | -6%
Cc1cc2c(cc1Cl)C(c1ccccc1C)CC(=O)O2 (centres undefined) | x | x | x | x | -2%[89.2 µM]
O=S(=O)(c1cccc(F)c1)N1CCN(Cc2cc3c(cc2Br)OCCO3)CC1 | 9.3µM* | -14 | u | 0% | x
CC(C)Cc1nc(N2CCNCC2)c(C#N)c2c1CCC2 | u | -5 | -2% | 4% | 11%
O=S(=O)(Nc1ccc2nc(N3CCOCC3)sc2c1)c1ccc(Cl)cc1 | 31% | -18 | 20% | -4% | x
COc1ccc(CN(C(=O)Cc2c[nH]c3ccccc23)C(C(=O)NC2CCCCC2)c2ccc(C)o2)cc1 (centres undefined) | 5.2µM* | u | 5.2µM* | 8% | -8%
COc1cc(OC)cc(C(=O)NN2CCOCC2)c1 | 1% | 5 | u | 0% | x

Bioassay records from PubChem.
